# Results published in PubChem BioAssay (Tox21).
# Records with an inconclusive call do not appear. Where a call stands in place of a potency, no number is given. A number with no mark means an inactive call. Activity calls are given as the source filed them. Calls follow the shape of the dose curve; as a rule, active = well fitted cell-killing curve with a large enough effect in the repeat runs; inconclusive = weak or mixed curves, or effect the other way; inactive = flat fitted curve, though single readings scatter.
# Assay: cAMP Responsive Elements (CRE) small molecule antagonists, cell-based qHTS assay: qHTS cell viability counter screen (AID 2060913); also: nearly all actives have a fitted effect of over 40% in size
# Conditions: CRE-bla HEK293T viability, CellTiter-Glo luminescence, 5 h; series mostly up to 92.4 µM
# Summary of the method: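 Viability of NKH477-stimulated (0.25 uM final) CRE-bla HEK293T cells is measured by CellTiter-Glo luminescence following 3 hrs compound exposure at 37 C.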
Structure (SMILES),Potency,"viability change, negative = cytotoxic"
CCCCCCCCCCCCCO,inactive,–
CC(C)CCCCCCCOC(=O)CCCCC(=O)OCCCCCCCC(C)C,inactive,–
CN(C)CCCN(C)CCCN(C)C,inactive,–
Cc1cccc(Nc2cc(Cl)nc(SCC(=O)O)n2)c1C,inactive,–
COc1ccc(CCO)cc1,inactive,–
CCC(C)c1cc(C(C)(C)C)c(O)c(C(C)(C)C)c1 (centres undefined),inactive,–
c1cc(CCCc2ccncc2)ccn1,inactive,–
C[C@@H](O[C@H]1OCCN(Cc2n[nH]c(=O)[nH]2)[C@H]1c1ccc(F)cc1)c1cc(C(F)(F)F)cc(C(F)(F)F)c1,inactive,–
COc1cc(C)nc(-n2nc(C)cc2OC)n1,inactive,–
C1OCOCO1,inactive,–
Cc1cccc(OCC(O)CNC(C)(C)C)c1C (centres undefined),inactive,–
CCCCCC(C)OC(=O)COc1ccc(Cl)c2cccnc12 (centres undefined),inactive,–
C[C@H](O)C(=O)Nc1c(I)c(C(=O)NC(CO)CO)c(I)c(C(=O)NC(CO)CO)c1I,inactive,–
O=C(N[C@H](CO)[C@H](O)c1ccc([N+](=O)[O-])cc1)C(Cl)Cl,inactive,–
N#CCc1ccccc1[N+](=O)[O-],inactive,–
O=C(/C=C/C=C/c1ccc2c(c1)OCO2)N1CCCCC1,inactive,–
CC(N)=O,inactive,–
Nc1ccc2c(c1)CN1C(=O)c3ccccc3C1=N2,–,-16.9% [at 18.9 µM]
CN(CCOc1ccc(NS(C)(=O)=O)cc1)CCc1ccc(NS(C)(=O)=O)cc1,inactive,–
C=C1CC[C@H](O)CC1=C/C=C1\CCC[C@]2(C)[C@@H]([C@H](C)/C=C/[C@H](C)C(C)C)CC[C@@H]12,inactive,–

Structure (SMILES),Potency,"viability change, negative = cytotoxic"
CCC(Cl)C(Cl)C(Cl)CC(Cl)C(Cl)C(C)Cl (centres undefined),inactive,–
FC(F)(F)c1ccc(Cl)cc1Cl,inactive,–
CCc1nn(CCCN2CCN(c3cccc(Cl)c3)CC2)c(=O)n1CCOc1ccccc1,inactive,–
CC(C)CCCC(C)CCO (centres undefined),inactive,–
O=C(O)P(=O)(O)O,inactive,–
CS(=O)(=O)CCNCc1ccc(-c2ccc3ncnc(Nc4ccc(OCc5cccc(F)c5)c(Cl)c4)c3c2)o1,inactive,–
CC(=O)Nc1ccc(S(=O)(=O)Nc2ccc([N+](=O)[O-])cc2)cc1,inactive,–
C=CCN(CC=C)CC=C,inactive,–
CN(C)CCOC(c1ccccc1)c1ccccc1 (tested in a mixture with another compound),inactive,–
Cc1ccccc1N1C(=O)c2cc(S(N)(=O)=O)c(Cl)cc2NC1C (centres undefined),inactive,–
O=S(=O)(O)CO,inactive,–
NCCCCCC(=O)O,inactive,–
Cc1cn([C@@H]2O[C@H](CO)[C@@H](O)[C@@H]2F)c(=O)[nH]c1=O,inactive,–
CCN(CCO)c1cccc(C)c1,inactive,–
CCN(Cc1cccc(S(=O)(=O)O)c1)c1ccc(C(=C2C=CC(=[N+](CC)Cc3cccc(S(=O)(=O)O)c3)C=C2)c2ccc(O)cc2S(=O)(=O)[O-])cc1,inactive,–
C=C(C)C(=O)OCCC(C)OC(=O)C(=C)C (centres undefined),inactive,–
CC(C)N=C(N)/N=C(\N)Nc1ccc(Cl)cc1,inactive,–
CSc1c(Cl)c(Cl)c(Cl)c(Cl)c1Cl,inactive,–
CCCCCCc1ccc(N)cc1,inactive,–
